Assay results taken from PubChem BioAssay AID1159580 (chemical genetic matrix, 2015).
The whole screen tested about 5,500 compounds, of which about 2,000 (36%) were called active. Roughly 18% stayed inconclusive and do not appear here. Rule as the data show it: active = normalized growth mostly below about 0.91 (no sharp cut-off); inconclusive = no clear call, values can overlap the other calls; inactive = mostly above about 0.92. The list shows a part of the results.

Experiment: chemical genetic growth profiling, strain panel (AID 1159580);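 also: tested at 20 µM; growth read once vehicle control cultures reached saturation at 30 °C; 1 = growth at the plate median or of vehicle wells; lower values mean less growth of the strain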
Details: growth OD
[1] = S. cerevisiae deletion strains, locus YAL013W, strain DEP1, active compounds read low
[2] = S. cerevisiae deletion strains, locus YDL101C, strain DUN1, active compounds read low
[3] = S. cerevisiae deletion strains, locus YDR150W, strain NUM1, active compounds read low
[4] = S. cerevisiae deletion strains, locus YEL061C, strain CIN8, active compounds read low
[5] = S. cerevisiae deletion strains, locus YGR078C, strain PAC10, active compounds read low
[6] = S. cerevisiae deletion strains, locus YHR030C, strain SLT2, active compounds read low
[7] = S. cerevisiae deletion strains, locus YHR087W, strain rtc3, active compounds read low
[8] = S. cerevisiae deletion strains, locus YJR043C, strain POL32, active compounds read low
[9] = S. cerevisiae deletion strains, locus YJR075W, strain HOC1, active compounds read low
[10] = S. cerevisiae deletion strains, locus YLR039C, strain RIC1, active compounds read low
[11] = S. cerevisiae deletion strains, locus YLR058C, strain SHM2 (second series), active compounds read low
[12] = S. cerevisiae deletion strains, locus YLR085C, strain ARP6, active compounds read low
[13] = S. cerevisiae deletion strains, locus YLR262C, strain YPT6, active compounds read low
[14] = S. cerevisiae deletion strains, locus YML094W, strain GIM5, active compounds read low
[15] = S. cerevisiae deletion strains, locus YMR219W, strain ESC1, active compounds read low
[16] = S. cerevisiae deletion strains, locus YMR263W, strain SAP30, active compounds read low
[17] = S. cerevisiae deletion strains, locus YNL153C, strain GIM3, active compounds read low
[18] = S. cerevisiae deletion strains, locus YNL298W, strain CLA4 (second series), active compounds read low
[19] = S. cerevisiae deletion strains, locus YNL322C, strain KRE1, active compounds read low
[20] = S. cerevisiae deletion strains, locus YNR030W, strain Alg12, active compounds read low
[21] = S. cerevisiae deletion strains, locus YPL055C, strain LGE1, active compounds read low
[22] = S. cerevisiae deletion strains, locus YPL241C, strain CIN2, active compounds read low
[23] = S. cerevisiae deletion strains, locus YPR135W, strain CTF4, active compounds read low
[24] = S. cerevisiae strains, strain wild type, active compounds read low

Measured: normalized growth

O=C1NN(c2ccccc2)C(=S)Nc2ccccc21
inactive: [1] 1 | S. cerevisiae deletion strains, locus YBR229C, strain ROT2, active compounds read low 1.01 | [2] 0.988 | [3] 0.994 | [4] 1.01 | [5] 0.986 | [6] 0.986 | [7] 1 | S. cerevisiae deletion strains, locus YJL187C, strain SWE1, active compounds read low 0.988 | [8] 0.997 | [9] 0.994 | [10] 0.994 | [11] 1 | [12] 0.984 | [13] 0.999 | [14] 0.987 | [15] 0.999 | [16] 0.996 | S. cerevisiae deletion strains, locus YMR307W, strain GAS1, active compounds read low 0.965 | [17] 0.978 | [18] 1.01 | [19] 1.01 | [20] 1 | [21] 1.02 | [22] 0.98 | [23] 0.979 | [24] 1.01

S=C1NC2(CCCCC2)NN1c1ccccc1
active: [1] 0.869 | S. cerevisiae deletion strains, locus YCL061C, strain MRC1, active compounds read low 0.892 | [4] 0.14 | [5] 0.761 | [6] 0.1 | S. cerevisiae deletion strains, locus YKL190W, strain CNB1, active compounds read low 0.0617 | [10] 0.116 | [12] 0.0768 | [13] 0.114 | [14] 0.0764 | [16] 0.895 | [17] 0.884 | [18] 0.0996 | [20] 0.0942 | S. cerevisiae deletion strains, locus YOL006C, strain TOP1, active compounds read low 0.088 | [21] 0.759 | [22] 0.0946 | [23] 0.223 | [24] 0.0726
inactive: [2] 0.92 | [3] 0.836 | [7] 0.987 | [8] 0.94 | [9] 0.908 | [11] 0.98 | [15] 0.956 | [19] 0.988

Cc1ccc(S(=O)(=O)Nc2nc(-c3ccc(C)c(Cl)c3)c(C)s2)cc1
inactive: S. cerevisiae deletion strains, locus YAR019C, strain CDC15, active compounds read low 0.994 | S. cerevisiae deletion strains, locus YBL105C, strain PKC1, active compounds read low 0.99 | S. cerevisiae deletion strains, locus YBR135W, strain CKS1, active compounds read low 0.98 | S. cerevisiae deletion strains, locus YBR136W, strain MEC1, active compounds read low 0.991 | S. cerevisiae deletion strains, locus YBR160W, strain CDC28, active compounds read low 0.988 | S. cerevisiae deletion strains, locus YDL017W, strain CDC7, active compounds read low 0.991 | S. cerevisiae deletion strains, locus YDL028C, strain MPS1, active compounds read low 0.988 | [2] 0.989 | S. cerevisiae deletion strains, locus YDL108W, strain KIN28, active compounds read low 0.993 | S. cerevisiae deletion strains, locus YDL132W, strain cdc53, active compounds read low 0.983 | S. cerevisiae deletion strains, locus YDL214C, strain PRR2, active compounds read low 0.989 | S. cerevisiae deletion strains, locus YDR052C, strain DBF4, active compounds read low 0.983 | S. cerevisiae deletion strains, locus YDR054C, strain cdc34, active compounds read low 0.989 | S. cerevisiae deletion strains, locus YDR226W, strain ADK1, active compounds read low 0.985 | S. cerevisiae deletion strains, locus YDR477W, strain SNF1, active compounds read low 1.04 | S. cerevisiae deletion strains, locus YER123W, strain YCK3, active compounds read low 1.02 | S. cerevisiae deletion strains, locus YER133W, strain GLC7, active compounds read low 1.02 | S. cerevisiae deletion strains, locus YFL009W, strain cdc4, active compounds read low 0.989 | S. cerevisiae deletion strains, locus YFL029C, strain CAK1, active compounds read low 0.998 | S. cerevisiae deletion strains, locus YFR003C, strain YPI1, active compounds read low 0.992 | S. cerevisiae deletion strains, locus YFR019W, strain FAB1, active compounds read low 1.02 | S. cerevisiae deletion strains, locus YFR028C, strain CDC14, active compounds read low 0.99 | S. cerevisiae deletion strains, locus YGR040W, strain KSS1, active compounds read low 1.02 | S. cerevisiae deletion strains, locus YGR092W, strain DBF2, active compounds read low 1.01 | S. cerevisiae deletion strains, locus YHR205W, strain SCH9, active compounds read low 0.942 | S. cerevisiae deletion strains, locus YIL147C, strain SLN1, active compounds read low 0.983 | S. cerevisiae deletion strains, locus YJL128C, strain PBS2, active compounds read low 0.925 | S. cerevisiae deletion strains, locus YJL157C, strain FAR1, active compounds read low 1.02 | S. cerevisiae deletion strains, locus YJR016C, strain ILV3, active compounds read low 0.979 | S. cerevisiae deletion strains, locus YJR066W, strain TOR1 (second series), active compounds read low 1.04 | S. cerevisiae deletion strains, locus YKL048C, strain ELM1, active compounds read low 0.986 | S. cerevisiae deletion strains, locus YKL067W, strain YNK1, active compounds read low 0.997 | S. cerevisiae deletion strains, locus YKL101W, strain HSL1, active compounds read low 0.981 | S. cerevisiae deletion strains, locus YKL193C, strain SDS22, active compounds read low 0.986 | S. cerevisiae deletion strains, locus YKL203C, strain TOR2, active compounds read low 1.08 | S. cerevisiae deletion strains, locus YLR133W, strain CKI1, active compounds read low 0.995 | S. cerevisiae deletion strains, locus YLR403W, strain SFP1, active compounds read low 1.02 | S. cerevisiae deletion strains, locus YML070W, strain DAK1, active compounds read low 0.99 | S. cerevisiae deletion strains, locus YMR001C, strain CDC5, active compounds read low 0.988 | S. cerevisiae deletion strains, locus YMR205C, strain PFK2 (second series), active compounds read low 0.987 | S. cerevisiae deletion strains, locus YMR277W, strain FCP1, active compounds read low 0.992 | S. cerevisiae deletion strains, locus YNL006W, strain LST8, active compounds read low 0.981 | S. cerevisiae deletion strains, locus YNL020C, strain ARK1, active compounds read low 0.996 | S. cerevisiae deletion strains, locus YNL161W, strain CBK1, active compounds read low 0.992 | S. cerevisiae deletion strains, locus YNL207W, strain RIO2, active compounds read low 0.996 | S. cerevisiae deletion strains, locus YNL222W, strain SSU72, active compounds read low 0.996 | S. cerevisiae deletion strains, locus YNL307C, strain MCK1 (second series), active compounds read low 0.982 | S. cerevisiae deletion strains, locus YOL078W, strain AVO1, active compounds read low 0.991 | S. cerevisiae deletion strains, locus YOL136C, strain PFK27, active compounds read low 0.987 | S. cerevisiae deletion strains, locus YOR061W, strain CKA2, active compounds read low 1.02 | S. cerevisiae deletion strains, locus YOR119C, strain RIO1, active compounds read low 1.05 | S. cerevisiae deletion strains, locus YOR329C, strain SCD5, active compounds read low 0.985 | S. cerevisiae deletion strains, locus YPL031C, strain PHO85, active compounds read low 1.02 | S. cerevisiae deletion strains, locus YPL153C, strain RAD53, active compounds read low 1.01 | S. cerevisiae deletion strains, locus YPL204W, strain HRR25, active compounds read low 1.03 | S. cerevisiae deletion strains, locus YPL209C, strain IPL1, active compounds read low 0.986 | S. cerevisiae deletion strains, locus YPR025C, strain CCL1, active compounds read low 0.985 | S. cerevisiae deletion strains, locus YPR106W, strain ISR1, active compounds read low 0.992 | S. cerevisiae deletion strains, locus YPR111W, strain DBF20, active compounds read low 0.987 | S. cerevisiae deletion strains, strain NNK1, active compounds read low 0.995 | S. cerevisiae deletion strains, strain TSCII, active compounds read low 0.994
active: [6] 1.77 [resistant] | S. cerevisiae deletion strains, locus YHR079C, strain IRE1, active compounds read low 2.3 [resistant] | S. cerevisiae deletion strains, locus YJL095W, strain BCK1, active compounds read low 1.77 [resistant] | S. cerevisiae deletion strains, locus YLR113W, strain HOG1, active compounds read low 1.41 [resistant] | S. cerevisiae deletion strains, locus YOR231W, strain MKK1, active compounds read low 2.03 [resistant] | S. cerevisiae deletion strains, locus YPL256C, strain CLN2, active compounds read low 1.74 [resistant]
